# Assay outcomes (PubChem)
# Hedgehog inh: Hedgehog pathway signaling inhibitors, primary screen, luminescence, Shh-LIGHT2 cells, Gli-luciferase | Shh-LIGHT2 Gli-luciferase reporter, 30 h | inhibition, % (test concentration not listed) | 22,000 compounds, 2.1% hits | AID 2313, 2010;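 active means mean inhibition across valid replicates above about 65%, limit read from the data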;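 further: pathway switched on by Shh-conditioned medium diluted 1 in 25 in low serum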
# BJeLR viability: BJeLR cell viability loss, primary screen, luminescence, CellTiterGlo ATP | BJeLR fibroblasts viability, 48 h; HRASV12, hTERT and SV40 LT/ST transformed | viability loss activity score, % (no concentration beside the values) | 30,000 compounds, 0.64% hits | AID 2275, 2010; in the data active means viability loss activity score above about 50%;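 further: higher score means fewer live cells and less ATP luminescence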
# * = called active by the depositor; nt = no result shown. This excerpt belongs to a sample that is enriched for hits.
SMILES,Hedgehog inh,BJeLR viability
N#Cc1cccc2cccc(Sc3ccccc3)c12,33,5
Cc1ccc(N=Cc2cc3ccccc3nc2Cl)cc1Cl,89*,1
COc1ccc(-c2nc3ccccc3s2)cc1,-36,60*
O=C(Nc1ccc(-c2nc3ccccc3s2)c(O)c1)c1ccccc1,nt,-2
CC1C2CC(CC1(C)C)N(C(=O)c1ccc(N3C(=O)c4ccccc4C3=O)cc1)C2 (stereo not given),nt,4
Cc1cc(C(=O)Nc2cccc3c2O[C@H](CN(C)Cc2ccc(Oc4ccccc4)cc2)[C@H](C)CN([C@@H](C)CO)C3=O)n(C)n1,-20,4
O=c1c2ccccc2[nH]c(=S)n1C1CCCC1,nt,-3
CC1=C(C(=O)OCc2ccccc2)C(c2ccoc2)C(C#N)=C(N)S1 (stereo not given),3,-8
C=CCSc1ncc2c(=S)[nH]c(=S)[nH]c2n1,65*,6
C=C1C(=O)O[C@H]2[C@H]1C[C@H](OC(=O)/C(C)=C\C)/C(C)=C\CC[C@@]1(C)O[C@@H]21,5,21
Cc1ccc(S(=O)(=O)N(C)C[C@@H]2Oc3c(NC(=O)Nc4ccc(F)cc4)cccc3C(=O)N([C@H](C)CO)C[C@@H]2C)cc1,117*,-2
C[C@@H]1CCCCO[C@@H](CN(C)Cc2ccc3c(c2)OCO3)[C@@H](C)CN([C@H](C)CO)C(=O)c2cc(NS(=O)(=O)c3cccs3)ccc2O1,74*,nt
CC(=O)Oc1ccc2c(c1)CCC1C2CC[C@@]2(C)C1CC[C@@H]2OC(C)=O (stereo not given in full),67*,3
O=C(ON1C(=O)c2ccccc2C1=O)C1CCCCC1,70*,-3
O=S(=O)(NCCNC/C=C/c1ccc(Br)cc1)c1cccc2cnccc12,81*,4
OC(CSc1nccc(-c2ccc3c(c2)OCCO3)n1)C(F)(F)F (stereo not given),nt,6
C=C1C(=O)O[C@H]2[C@H]1[C@@H](OC(=O)C(C)(O)CCl)C(OC(C)=O)/C(C(=O)OC)=C\CC[C@@]1(C)O[C@H]21 (stereo not given in full),-16,50*
CC(C)NC(=O)Nc1ccc2c(c1)CC(=O)N([C@H](C)CO)C[C@@H](C)[C@H](CN(C)C(=O)Nc1ccc(F)cc1)O2,-8,nt
O=C(/C=C/c1ccc(O)cc1)OC[C@H]1O[C@@H](O[C@@H]2OC=C[C@H]3[C@H](O)[C@@H]4O[C@]4(CO)[C@@H]23)[C@H](O)[C@@H](O)[C@@H]1O,-20,1
COc1ccccc1NC(=O)Cc1ccc(Br)cc1,nt,-3
CC(C)c1ccc(/C=C/C(=O)NC(=S)Nc2ccc(C(=O)O)cc2)cc1,nt,-6
CC(=O)OCC(=O)[C@@]1(O)CCC2C3C[C@H](C)C4=CC(=O)C=CC4(C)C3[C@@H](O)CC21C (stereo not given in full),41,-8
Cc1ccc(C(=O)C2C(=O)C(=O)N(CCN(C)C)C23C(=O)N(C)c2ccccc23)cc1 (stereo not given),nt,9
O=c1c(Cc2ccccc2OCc2ccccc2)coc2ccccc12,93*,-7
O=C(Nc1ccc(NC(=O)c2ccccc2O)cc1)c1ccc(Cl)cc1,97*,-4
SMILES,Hedgehog inh,BJeLR viability
CCOC(=O)c1nnc(Cc2ccc(F)cc2)o1,nt,1
N#C/C(=C\Nc1cc(C(F)(F)F)cc(C(F)(F)F)c1)S(=O)(=O)c1ccccn1,-8,-1
COc1ccc(C(OC(=O)c2ccccc2)c2nccc3ccccc23)cc1 (stereo not given),nt,1
Cc1ccc(S(=O)(=O)Nc2ccc3c(c2)C(=O)N([C@H](C)CO)C[C@H](C)[C@@H](CN(C)C(=O)Nc2ccc(C(F)(F)F)cc2)OCCCC[C@@H](C)O3)cc1,47,nt
Cc1c(C(=O)NCc2ccccc2)oc2c1C(=O)CCC2,nt,1
S=c1[nH]nc(CSCc2cccc3ccccc23)n1C1CCCCC1,69*,-8
COc1ccc2[nH]c(C)c(CCN(Cc3cccs3)C(=S)Nc3cccc(C)c3)c2c1,nt,-5
Cc1ccc(S(=O)(=O)N(C)C[C@@H]2Oc3c(NC(=O)Nc4ccc(C(F)(F)F)cc4)cccc3C(=O)N([C@H](C)CO)C[C@H]2C)cc1,-5,-1
C[C@@H]1CCOC(=O)C=CC=CC(=O)O[C@@H]2C[C@H]3O[C@@H]4C=C(C(=O)O)CC[C@]4(COC(=O)[C@H]1O)[C@]2(C)[C@]31CO1,4,71*
CCc1[nH]c(=S)c(C#N)c(-c2ccccc2)c1C(=O)OC,nt,-4
C=C1CCC2[C@](C)(CO)[C@H](O)CC[C@@]2(C)[C@@H]1C/C=C1/C(=O)OC[C@H]1O (stereo not given in full),93*,20
Nc1ncnc2c1ncn2C1OC(CO)[C@H](O)[C@@H]1S (stereo not given in full),-8,0
Cc1ccc(NC(=O)CC2(c3ccc(Br)cc3)C(=O)c3ccccc3C2=O)cc1,nt,-3
COc1cccc2sc(=NC(=O)Cc3cccc4ccccc34)n(C)c12,nt,5
C[C@@H]1O[C@@H](O[C@H]2[C@H](O[C@H]3CC[C@@]4(C)C(CC[C@]5(C)C4CC=C4C6CC(C)(C)CC[C@]6(C(=O)O[C@@H]6O[C@H](CO[C@@H]7O[C@H](CO)[C@@H](O[C@@H]8O[C@@H](C)[C@H](O)[C@@H](O)[C@H]8O)[C@H](O)[C@H]7O)[C@@H](O)[C@H](O)[C@H]6O)CC[C@]45C)C3(C)C)OC[C@H](O)[C@@H]2O)[C@H](O)[C@H](O)[C@H]1O (stereo not given in full),6,nt
COc1ccc(CN(C)C[C@H]2Oc3ccc(NC(=O)Nc4cccc5ccccc45)cc3CC(=O)N([C@@H](C)CO)C[C@H]2C)cc1,-1,nt
O[C@H]1[C@H]2c3cc4c(cc3CN3CCC(=C[C@@H]1O)[C@H]23)OCO4,83*,63*
CC(C)(C)c1ccc(S(=O)(=O)CCSc2nc3c(cc2C#N)CCCC3)cc1,nt,-1
O=C(COc1ccc(Cl)cc1)NCCC12CC3CC(CC(C3)C1)C2,nt,6
CCOc1ccc(S(=O)(=O)N(CC(=O)N2CCC(C)CC2)c2ccccc2)cc1,nt,1
C=C1C(=O)O[C@@H]2[C@H]3O[C@]3(C)CCC=C(C)CC[C@@H]12,82*,17
C=C1CCC(O)/C(C)=C\CC(C(C)C)C(OC2OC(COC(C)=O)C(O)C(O)C2O)C1 (stereo not given),-12,4
Nc1nc(-c2ccccc2)cc(=S)s1,nt,-3
COC1C=CC23c4cc5c(cc4CN(C[C@H]2O)[C@@H]3C1)OCO5 (stereo not given in full),51,8
Cc1ccc(S(=O)(=O)N(C)C[C@H]2Oc3c(NC(=O)Nc4ccc(C(F)(F)F)cc4)cccc3C(=O)N([C@@H](C)CO)C[C@H]2C)cc1,-24,-3
CNC(=O)Cn1ncc2c3ccccc3n(Cc3cc(C)ccc3C)c2c1=O,nt,-5
CC(=O)N1CCN(c2ccc(OCC3CO[C@](Cn4ccnc4)(c4ccc(Cl)cc4Cl)O3)cc2)CC1 (stereo not given in full),107*,16
c1ccc2[nH]c(-c3cscn3)nc2c1,-2,59*
FC(F)(F)c1[nH]nc(-c2ccccc2)c1C12CC3CC(CC(C3)C1)C2,nt,5
CC1(C)C(=O)[C@@H]2C[C@@]3(O)C4=CC(=O)O[C@@H](c5ccoc5)[C@]4(C)CCC3[C@@](C)(C2=O)[C@H]1CC(=O)O (stereo not given in full),-18,1
